Data: PubChem BioAssay
Records with an inconclusive call do not appear. Activity calls are given as the source filed them.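 The calls were made as follows, unless noted: active = inhibition above the screen-wide mean plus 3 SD, about 51%; inactive = the rest.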

Assays:
[1] = yeast TOR pathway RPL19A-GFP modulators, primary screen, cell-based, S. cerevisiae, multiplex flow cytometry (AID 1862; in the data active = percent of DMSO control GFP below about 86%;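 also: lower values mimic rapamycin by blocking the RPL19A rise seen in DMSO cells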); conditions: S. cerevisiae RPL19A-GFP strain, flow cytometry fluorescence, 3 h; at 10 µM; stronger effect = lower value
[2] = modulators of MEP2-GFP levels in yeast, primary screen, S. cerevisiae, multiplex flow cytometry (AID 1867;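 active = GFP response, as percent of the DMSO control, above the screen-wide mean plus 3 SD, about 139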;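 also: median GFP channel fluorescence of barcode-gated MEP2-GFP cells measured by flow cytometry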); conditions: S. cerevisiae MEP2-GFP strain, 3 h, at 10 µM, stronger effect = higher value, 100% means same as DMSO wells
[3] = modulators of CIT2-GFP expression in yeast, primary screen, S. cerevisiae, GFP fusion, multiplex flow cytometry (AID 1870;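 active = percent response above a set limit, the screen-wide mean plus 3 SD, cut at about 130% in these data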;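 also: barcoded CIT2-GFP strain pooled with four other GFP strains with rapamycin as positive control; median GFP fluorescence per well over plate mean of DMSO wells so 100% = DMSO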); conditions: 3 h, at 10 µM, stronger effect = higher value
[4] = modulators of LAP4-GFP expression in yeast, primary screen, S. cerevisiae, multiplex flow cytometry (AID 1873;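 active = GFP signal, as percent of the solvent control, above the screen mean plus 3 SD, about 149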); conditions: 3 h, at 10 µM, stronger effect = higher value
[5] = modulators of AGP1-GFP expression in yeast TOR pathway, primary screen, cell-based, multiplex flow cytometry, S. cerevisiae (AID 1887;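 active = GFP signal above the screen-wide mean plus 3 SD, that is over about 124.5% of the solvent control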;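 also: AGP1-GFP fusion strain of S. cerevisiae within a five-strain barcoded multiplex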); conditions: 3 h, at 10 µM, stronger effect = higher value
[6] = inhibitors of CD8+ T cell-vesicle binding, pilot screen, LFA-1/ICAM-1 modulator project, MLPCN validation set, flow cytometry (AID 2523;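 active = response below a set limit, under 55% cells CD8-positive and vesicle-bound, and CD8 cells' 90th-percentile brightness under 279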;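 as to vesicle binding response: mean PE anti-B7-1 fluorescence of CD8+ cells relative to row control; 100% = QL9-loaded vesicles with DMSO vehicle in the same plate row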); conditions: 2C mouse CD8+ T cells, at 7 µM, stronger effect = lower value; double positive events: measured here: CD8+/vesicle+ event percentage
[7] = target: Integrin beta-1 (Homo sapiens) + Integrin alpha-4 (Homo sapiens) (UniProt P13612+P05556); assay: inhibition of HUTS-21 binding to VLA-4, pilot screen, VLA-4 allosteric modulator project, U937 cells, HUTS-21 mAb, flow cytometry, validation set (AID 2674;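 active = inhibition above 50%, about 3 SD of the validation set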;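 also: antibody binding induced by the VLA-4 ligand LDV present at three times its Kd; 0% = LDV ligand with antibody and no compound and 100% = antibody without LDV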); conditions: HUTS-21 LIBS mAb binding, at 6.7 µM, stronger effect = higher value, binding induced by LDV ligand
[8] = superoxide lowering in aged yeast cells, pilot screen, validation compound set (AID 2706;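 active = superoxide response below 65% of plate, a cut near 3 SD across the whole screen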;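 also: yeast exposed to compound for one week at 30 degrees C before staining; 100% = mean of all compound wells on the same plate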); conditions: S. cerevisiae aging, superoxide DHE fluorescence; at 10 µM; stronger effect = lower value
[9] = target: Beta-adrenergic receptor kinase 1 (Homo sapiens) (UniProt P25098); assay: GRK2 binders displacing RNA aptamer, biochemical, validation, human GRK2, bead flow cytometry (AID 488806;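 active = aptamer binding inhibition above 30%, about 3 SD of noise from non-fluorescent compounds; inactive = inhibition at or below 30%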); conditions: bead-bound GRK2, FAM-aptamer displacement, at 10 µM, stronger effect = higher value
[10] = target: Beta-2 adrenergic receptor (Homo sapiens) (UniProt P07550); assay: beta2AR agonists driving receptor internalization, pilot screen, cell-based, FAP fluorogen, flow cytometry, validation set (AID 504459;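 active = percent response above 42, roughly 3 SD of non-fluorescent test compounds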;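 also: agonist-driven loss of surface beta2AR via internalization measured by FAP dye flow cytometry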); conditions: Am2.2-beta2AR cells, FAP surface receptor flow cytometry; at 10 µM; stronger effect = higher value
[11] = target: AP-2 complex subunit beta (Homo sapiens) (UniProt P63010); assay: inhibitors of arrestin peptide binding to AP2, pilot screen, biochemical, validation set, GST-AP2 beads, flow cytometry (AID 504541;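 active = inhibition above 54%, about 3 SD of non-fluorescent compounds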;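 also: AP2 carries R879A mutation and is captured from E. coli lysate; bead-bound FITC arrestin peptide fluorescence measuring arrestin peptide binding to AP2; 0% = DMSO wells and 100% = excess unlabeled arrestin peptide control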); conditions: FITC arrestin peptide, at 10 µM, stronger effect = higher value, AP2 beta2 appendage fragment, R879A mutant
[12] = yeast V-ATPase proton transport modulators, S. cerevisiae, pHLuorin, HTS validation (AID 504600; in the data active = response above about 15%;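 also: plate controls were DMSO for no effect and reference compound for full effect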); conditions: S. cerevisiae pHLuorin cytosolic pH, at 10 µM, stronger effect = higher value
[13] = system: anti-desmoglein-3 scFv antibody binding to human DSG3; assay: inhibitors of anti-DSG3 scFv binding to DSG3, pilot screen, biochemical, validation compound set, bead-based, flow cytometry (AID 588368;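 active = binding below the plate cutoff, the plate median minus 3 SD, with a reading above zero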;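 also: signal is the median channel fluorescence of bead-bound GFP antibody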); conditions: Protein G beads, DSG3-Fc, scFv-GFP binding, at 10 µM, stronger effect = lower value
[14] = inhibitors of fungal efflux pumps CDR1, CDR2, MDR1, pilot screen, validation compound set, multiplex, phenotypic (AID 588506;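 active = efflux inhibition above 0.42, the validation set average plus 4 SD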;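 also: Nile Red retained in cells so higher fluorescence means more efflux inhibition; 0 = negative control wells and 1 = enniatin B 25 µM full block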); conditions: S. cerevisiae pump-expressing triplex, Nile Red efflux flow cytometry; at 10 µM; stronger effect = higher value; the pumps come from Candida albicans
[15] = target: ATP-binding cassette sub-family B member 6 (Homo sapiens) (UniProt Q9NP58); assay: ABCB6 transporter inhibitors, pilot screen, K562-ABCB6 cells, flow cytometry, validation set (AID 588550); conditions: K562-ABCB6 porphyrin accumulation, 1 h, at 10 µM, stronger effect = higher value;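 also: 0% = DMSO wells and 100% = benzethonium chloride 70 µM positive control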
[16] = promoters of myeloid differentiation in arrested cells, primary screen, cell-based, GFP/MAC1 double positive, flow cytometry, validation set (AID 588685;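 active = differentiation response of at least 50%, scaled between solvent and reference control, from cells with both markers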;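 also: compound exposure lasts four days before antibody staining and flow analysis; 0% = DMSO wells and 100% = 5 µM fulvestrant positive control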); conditions: ER-HoxA9 marrow cells, stronger effect = higher value, normalized: vehicle 0, fulvestrant 100

Sequence of Beta-adrenergic receptor kinase 1 (Homo sapiens) (P25098 whole entry, looked up): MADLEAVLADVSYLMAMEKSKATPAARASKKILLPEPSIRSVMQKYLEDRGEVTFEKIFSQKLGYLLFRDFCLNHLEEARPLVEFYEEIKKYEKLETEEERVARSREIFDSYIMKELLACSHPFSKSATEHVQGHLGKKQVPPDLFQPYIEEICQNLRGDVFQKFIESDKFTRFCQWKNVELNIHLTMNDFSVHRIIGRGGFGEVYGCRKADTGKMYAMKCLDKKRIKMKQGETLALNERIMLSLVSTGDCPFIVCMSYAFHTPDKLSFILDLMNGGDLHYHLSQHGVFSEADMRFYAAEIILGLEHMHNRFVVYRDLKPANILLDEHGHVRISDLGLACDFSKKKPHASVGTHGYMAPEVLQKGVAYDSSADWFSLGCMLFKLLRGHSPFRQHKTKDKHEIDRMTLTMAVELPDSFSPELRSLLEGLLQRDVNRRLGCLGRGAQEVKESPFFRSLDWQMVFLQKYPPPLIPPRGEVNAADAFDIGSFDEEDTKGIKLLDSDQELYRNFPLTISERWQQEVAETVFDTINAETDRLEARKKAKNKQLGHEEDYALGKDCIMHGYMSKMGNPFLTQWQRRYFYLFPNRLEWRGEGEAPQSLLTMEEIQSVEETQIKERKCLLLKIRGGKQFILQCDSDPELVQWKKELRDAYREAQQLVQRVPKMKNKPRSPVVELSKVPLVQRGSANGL
Sequence of Beta-2 adrenergic receptor (Homo sapiens) (P07550 whole entry, looked up): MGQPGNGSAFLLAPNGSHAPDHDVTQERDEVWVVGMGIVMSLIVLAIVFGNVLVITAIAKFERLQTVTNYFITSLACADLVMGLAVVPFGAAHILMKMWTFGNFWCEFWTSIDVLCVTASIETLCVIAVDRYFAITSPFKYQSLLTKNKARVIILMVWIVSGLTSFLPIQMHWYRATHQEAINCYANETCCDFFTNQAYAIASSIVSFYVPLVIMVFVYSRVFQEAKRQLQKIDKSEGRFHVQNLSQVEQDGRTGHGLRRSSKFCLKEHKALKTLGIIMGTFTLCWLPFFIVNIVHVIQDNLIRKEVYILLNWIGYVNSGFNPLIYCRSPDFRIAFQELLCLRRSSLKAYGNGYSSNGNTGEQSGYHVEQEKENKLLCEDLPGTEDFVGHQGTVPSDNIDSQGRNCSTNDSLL
Sequence of Integrin beta-1 (Homo sapiens) + Integrin alpha-4 (Homo sapiens) (P05556 whole entry, looked up): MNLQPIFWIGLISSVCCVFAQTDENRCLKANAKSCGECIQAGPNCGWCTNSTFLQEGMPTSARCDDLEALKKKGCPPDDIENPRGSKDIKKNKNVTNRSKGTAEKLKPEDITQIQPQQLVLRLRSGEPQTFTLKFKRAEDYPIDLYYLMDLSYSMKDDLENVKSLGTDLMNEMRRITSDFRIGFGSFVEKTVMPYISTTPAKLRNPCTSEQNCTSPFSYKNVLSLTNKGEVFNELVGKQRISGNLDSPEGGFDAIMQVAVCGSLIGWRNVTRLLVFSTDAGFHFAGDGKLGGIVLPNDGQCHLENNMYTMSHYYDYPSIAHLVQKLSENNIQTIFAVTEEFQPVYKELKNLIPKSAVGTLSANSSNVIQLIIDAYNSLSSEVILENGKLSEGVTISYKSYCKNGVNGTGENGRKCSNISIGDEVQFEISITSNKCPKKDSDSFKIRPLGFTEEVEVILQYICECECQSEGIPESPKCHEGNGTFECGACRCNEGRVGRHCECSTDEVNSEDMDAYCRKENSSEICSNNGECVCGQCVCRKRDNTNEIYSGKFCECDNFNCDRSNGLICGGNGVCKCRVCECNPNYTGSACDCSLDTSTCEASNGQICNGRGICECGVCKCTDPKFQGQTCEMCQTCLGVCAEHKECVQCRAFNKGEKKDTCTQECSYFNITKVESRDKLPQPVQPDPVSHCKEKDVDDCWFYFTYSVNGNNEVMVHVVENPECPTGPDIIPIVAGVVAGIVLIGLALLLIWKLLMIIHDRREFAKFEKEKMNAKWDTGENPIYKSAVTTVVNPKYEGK
Sequence of Integrin beta-1 (Homo sapiens) + Integrin alpha-4 (Homo sapiens) (P13612 whole entry, looked up): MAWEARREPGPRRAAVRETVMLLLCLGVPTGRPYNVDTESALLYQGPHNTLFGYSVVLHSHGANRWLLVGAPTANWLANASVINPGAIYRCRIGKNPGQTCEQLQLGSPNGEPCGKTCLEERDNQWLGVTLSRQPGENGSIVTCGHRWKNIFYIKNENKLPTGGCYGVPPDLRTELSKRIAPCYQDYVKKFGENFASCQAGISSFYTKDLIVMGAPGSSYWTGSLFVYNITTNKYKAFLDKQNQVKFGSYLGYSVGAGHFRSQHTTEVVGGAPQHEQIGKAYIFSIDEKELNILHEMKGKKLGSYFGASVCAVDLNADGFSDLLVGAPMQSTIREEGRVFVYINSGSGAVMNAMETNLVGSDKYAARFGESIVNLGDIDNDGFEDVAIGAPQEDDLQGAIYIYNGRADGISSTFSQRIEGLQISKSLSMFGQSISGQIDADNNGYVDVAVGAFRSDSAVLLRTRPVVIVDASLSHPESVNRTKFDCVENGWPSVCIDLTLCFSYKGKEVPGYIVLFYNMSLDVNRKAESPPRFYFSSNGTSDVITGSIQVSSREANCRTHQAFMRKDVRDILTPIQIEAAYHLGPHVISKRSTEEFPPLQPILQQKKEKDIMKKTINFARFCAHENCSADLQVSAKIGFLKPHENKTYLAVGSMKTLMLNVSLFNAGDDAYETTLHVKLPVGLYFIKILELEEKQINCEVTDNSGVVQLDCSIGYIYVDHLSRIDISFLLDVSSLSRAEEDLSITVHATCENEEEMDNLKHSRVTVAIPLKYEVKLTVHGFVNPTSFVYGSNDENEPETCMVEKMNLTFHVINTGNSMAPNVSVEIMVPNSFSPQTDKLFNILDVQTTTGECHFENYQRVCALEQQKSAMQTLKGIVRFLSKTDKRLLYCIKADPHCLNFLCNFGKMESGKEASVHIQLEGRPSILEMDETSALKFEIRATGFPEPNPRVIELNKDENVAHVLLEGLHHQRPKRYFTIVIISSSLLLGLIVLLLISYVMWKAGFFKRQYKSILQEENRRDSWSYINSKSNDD
Sequence of AP-2 complex subunit beta (Homo sapiens) (P63010 whole entry, looked up, the tested form may be a part, one chain of several): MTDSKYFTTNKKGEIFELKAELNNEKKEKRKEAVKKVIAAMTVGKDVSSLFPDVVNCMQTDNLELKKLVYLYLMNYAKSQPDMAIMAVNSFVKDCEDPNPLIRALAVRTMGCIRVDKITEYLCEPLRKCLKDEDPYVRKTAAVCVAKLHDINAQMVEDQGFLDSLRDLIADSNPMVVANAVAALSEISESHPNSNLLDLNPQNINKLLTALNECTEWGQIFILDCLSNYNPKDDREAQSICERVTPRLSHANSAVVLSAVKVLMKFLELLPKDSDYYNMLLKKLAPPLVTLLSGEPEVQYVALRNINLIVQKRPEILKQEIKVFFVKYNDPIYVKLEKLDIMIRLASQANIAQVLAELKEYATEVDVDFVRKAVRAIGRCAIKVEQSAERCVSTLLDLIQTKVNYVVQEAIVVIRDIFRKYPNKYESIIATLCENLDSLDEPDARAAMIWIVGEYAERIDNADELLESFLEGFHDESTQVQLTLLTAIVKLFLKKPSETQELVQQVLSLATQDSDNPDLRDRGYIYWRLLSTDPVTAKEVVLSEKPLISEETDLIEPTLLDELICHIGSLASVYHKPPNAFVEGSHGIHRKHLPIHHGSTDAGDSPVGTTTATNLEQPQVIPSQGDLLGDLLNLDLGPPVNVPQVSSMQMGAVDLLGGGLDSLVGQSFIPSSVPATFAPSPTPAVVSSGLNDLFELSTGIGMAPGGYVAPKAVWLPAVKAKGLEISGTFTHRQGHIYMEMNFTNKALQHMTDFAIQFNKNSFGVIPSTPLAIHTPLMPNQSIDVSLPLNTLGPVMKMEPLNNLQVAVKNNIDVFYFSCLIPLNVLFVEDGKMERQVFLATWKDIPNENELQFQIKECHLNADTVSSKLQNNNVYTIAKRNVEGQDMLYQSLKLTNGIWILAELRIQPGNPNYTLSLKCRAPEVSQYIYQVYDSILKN
Sequence of ATP-binding cassette sub-family B member 6 (Homo sapiens) (Q9NP58 whole entry, looked up): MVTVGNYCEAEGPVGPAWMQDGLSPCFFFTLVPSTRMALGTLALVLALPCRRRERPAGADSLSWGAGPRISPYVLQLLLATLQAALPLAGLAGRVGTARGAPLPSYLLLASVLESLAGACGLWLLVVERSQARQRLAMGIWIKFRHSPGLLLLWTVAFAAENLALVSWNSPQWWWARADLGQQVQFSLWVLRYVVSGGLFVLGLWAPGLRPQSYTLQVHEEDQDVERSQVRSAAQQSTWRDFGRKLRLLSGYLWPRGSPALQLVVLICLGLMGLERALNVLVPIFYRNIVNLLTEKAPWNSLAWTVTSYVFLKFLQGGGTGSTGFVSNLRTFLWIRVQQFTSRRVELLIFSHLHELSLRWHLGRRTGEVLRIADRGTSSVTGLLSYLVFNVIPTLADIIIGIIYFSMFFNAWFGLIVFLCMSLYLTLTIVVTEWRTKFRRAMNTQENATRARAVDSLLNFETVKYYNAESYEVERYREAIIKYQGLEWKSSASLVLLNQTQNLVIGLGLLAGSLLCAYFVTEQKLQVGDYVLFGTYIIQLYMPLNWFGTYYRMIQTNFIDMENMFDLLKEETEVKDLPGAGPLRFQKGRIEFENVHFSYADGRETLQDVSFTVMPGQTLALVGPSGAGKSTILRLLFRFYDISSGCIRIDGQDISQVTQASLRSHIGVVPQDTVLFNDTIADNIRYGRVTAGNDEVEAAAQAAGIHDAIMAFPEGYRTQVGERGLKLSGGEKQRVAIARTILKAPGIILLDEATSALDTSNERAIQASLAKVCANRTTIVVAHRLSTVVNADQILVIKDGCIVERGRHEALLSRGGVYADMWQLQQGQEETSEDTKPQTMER

COc1ccc(NC(=O)C2CCCN2C(=O)OC(C)(C)C)cc1 (stereo not given)
69.5%: double positive events [6]
active: superoxide response (% of plate) [8] 53.3%
inactive: percent of DMSO control GFP [1] 102% | GFP response vs DMSO [2] 102% | percent response of DMSO control [3] 100% | GFP response vs DMSO [4] 92.3% | GFP response, % of DMSO [5] 99.9% | vesicle binding response [6] 107% | inhibition [7] 2.55% | aptamer binding inhibition [9] 0% | response [10] -5.75% | inhibition [11] -4.29% | response [12] -0.27% | binding (% of control) [13] 102% | efflux inhibition (fraction of control) [14] -0.38 | inhibition [15] 8% | differentiation response [16] -5.68%

COc1ccc(CNC(=O)c2c(O)c3cccc4c3n(c2=O)CCC4)cc1
active: efflux inhibition (fraction of control) [14] 0.62
inactive: percent of DMSO control GFP [1] 104% | GFP response vs DMSO [2] 105% | percent response of DMSO control [3] 93.9% | GFP response vs DMSO [4] 94.4% | GFP response, % of DMSO [5] 99.4% | vesicle binding response [6] 18.9% | inhibition [7] -7.47% | superoxide response (% of plate) [8] 96.7% | aptamer binding inhibition [9] 9% | response [10] 4.63% | inhibition [11] 7.55% | response [12] -1.56% | binding (% of control) [13] 99.5% | inhibition [15] 5% | differentiation response [16] 1.17%
57.5%: double positive events [6]

CCOc1ncnc2c1[nH]c1ccccc12
52.2%: double positive events [6]
active: response [12] 19.2%
inactive: percent of DMSO control GFP [1] 99.7% | GFP response vs DMSO [2] 98.5% | percent response of DMSO control [3] 104% | GFP response vs DMSO [4] 88% | GFP response, % of DMSO [5] 85.7% | vesicle binding response [6] 354% | inhibition [7] -8.62% | superoxide response (% of plate) [8] 101% | aptamer binding inhibition [9] 4% | response [10] 14.8% | inhibition [11] -7.64% | binding (% of control) [13] 98.9% | efflux inhibition (fraction of control) [14] 0.01 | inhibition [15] 8% | differentiation response [16] -31.2%

COc1cccc(OCC(O)CO)c1 (stereo not given)
inactive: percent of DMSO control GFP [1] 97.6% | GFP response vs DMSO [2] 91.9% | percent response of DMSO control [3] 107% | GFP response vs DMSO [4] 78.6% | GFP response, % of DMSO [5] 91.6% | vesicle binding response [6] 160% | inhibition [7] 0.94% | superoxide response (% of plate) [8] 94.9% | aptamer binding inhibition [9] 4% | response [10] 3.25% | inhibition [11] 11.4% | response [12] -1.06% | binding (% of control) [13] 99.9% | efflux inhibition (fraction of control) [14] -0.1 | inhibition [15] 1% | differentiation response [16] -4%
58.2%: double positive events [6]

COc1ccc(N2CCN(C(=S)NCc3ccccc3)CC2)cc1
65.5%: double positive events [6]
inactive: percent of DMSO control GFP [1] 91.7% | GFP response vs DMSO [2] 133% | percent response of DMSO control [3] 101% | GFP response vs DMSO [4] 81.4% | GFP response, % of DMSO [5] 88.2% | vesicle binding response [6] 171% | inhibition [7] 0.64% | superoxide response (% of plate) [8] 82.1% | aptamer binding inhibition [9] 2% | response [10] -3.32% | inhibition [11] 30.1% | response [12] -3.6% | binding (% of control) [13] 108% | efflux inhibition (fraction of control) [14] 0.16 | inhibition [15] 0% | differentiation response [16] 4.09%

c1ccc2[nH]c(-c3cscn3)nc2c1
58.6%: double positive events [6]
inactive: percent of DMSO control GFP [1] 97.6% | GFP response vs DMSO [2] 103% | percent response of DMSO control [3] 97.7% | GFP response vs DMSO [4] 123% | GFP response, % of DMSO [5] 111% | vesicle binding response [6] 174% | inhibition [7] 2.29% | superoxide response (% of plate) [8] 85.3% | aptamer binding inhibition [9] -2% | response [10] -32% | inhibition [11] 5.36% | response [12] 1.12% | binding (% of control) [13] 108% | efflux inhibition (fraction of control) [14] 0 | inhibition [15] 0% | differentiation response [16] -2.03%

CCCNCC(O)COc1ccccc1C(=O)CCc1ccccc1 (stereo not given)
inactive: percent of DMSO control GFP [1] 101% | GFP response vs DMSO [2] 110% | percent response of DMSO control [3] 89.6% | GFP response vs DMSO [4] 88.7% | GFP response, % of DMSO [5] 92.9% | vesicle binding response [6] 894% | inhibition [7] 21.3% | superoxide response (% of plate) [8] 98.6% | aptamer binding inhibition [9] 3% | response [10] -7.14% | inhibition [11] -4.07% | response [12] 0.31% | binding (% of control) [13] 100% | efflux inhibition (fraction of control) [14] 0.11 | inhibition [15] -1% | differentiation response [16] -0.73%
62.4%: double positive events [6]

COC(=O)CCC(=O)CN
inactive: percent of DMSO control GFP [1] 102% | GFP response vs DMSO [2] 106% | percent response of DMSO control [3] 110% | GFP response vs DMSO [4] 118% | GFP response, % of DMSO [5] 113% | vesicle binding response [6] 148% | inhibition [7] -5.11% | superoxide response (% of plate) [8] 94% | aptamer binding inhibition [9] -3% | response [10] 1.35% | inhibition [11] 7.22% | response [12] -6.15% | binding (% of control) [13] 102% | efflux inhibition (fraction of control) [14] -0.11 | inhibition [15] 5% | differentiation response [16] 7.13%
62.2%: double positive events [6]

CC12CN3CC(C)(CN(C1)C3c1ccc([N+](=O)[O-])o1)C2 (stereo not given)
64.6%: double positive events [6]
inactive: percent of DMSO control GFP [1] 102% | GFP response vs DMSO [2] 101% | percent response of DMSO control [3] 95.4% | GFP response vs DMSO [4] 96% | GFP response, % of DMSO [5] 91.5% | vesicle binding response [6] 1050% | inhibition [7] 12% | superoxide response (% of plate) [8] 111% | aptamer binding inhibition [9] 5% | response [10] -5.46% | inhibition [11] 1.92% | response [12] 2.45% | binding (% of control) [13] 93.8% | efflux inhibition (fraction of control) [14] -0.1 | inhibition [15] -9% | differentiation response [16] 7.09%

COc1cccc(-n2cc(CNCc3c(C(=O)N(C)C)nc4ccc(Cl)cn34)cn2)c1
61.4%: double positive events [6]
inactive: percent of DMSO control GFP [1] 103% | GFP response vs DMSO [2] 106% | percent response of DMSO control [3] 111% | GFP response vs DMSO [4] 90.1% | GFP response, % of DMSO [5] 99.9% | vesicle binding response [6] 171% | inhibition [7] -4.6% | superoxide response (% of plate) [8] 106% | aptamer binding inhibition [9] 5% | response [10] -6.24% | inhibition [11] -5.56% | response [12] -0.56% | binding (% of control) [13] 98% | efflux inhibition (fraction of control) [14] -0.26 | inhibition [15] 19% | differentiation response [16] 10%
